Calls of active or inactive are those of the source. Unless noted, the rule behind the calls is not given here.
Experiments:
[1] = tested on: Wnt5a (protein binding on small-molecule microarray); assay: small molecules binding Wnt5a protein – biophysical, small-molecule microarray, 635/667 nm fluorescence, primary screen (AID 1142); settings: 635 nm fluorescence, higher = more signal;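 note: fluorescence read at 667 nm with signal to noise per printed feature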
[2] = ATP-based viability of Huh7 replicon cells – cell-based, CellTiter-Glo luminescence, basal, 48 h, cytotoxicity control for HCV replication inhibitor project, primary screen (AID 1143); settings: higher = more signal, called active from +8 up or from −8 down;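 note: Huh7 hepatoma cells carrying a hepatitis C replication reporter with no stimulus; test concentration not given here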
[3] = Pseudomonas biofilm growth suppression – PAO1 strain, BacTiter-Glo luminescence, LB-PBS, primary screen (AID 1144); settings: P. aeruginosa PAO1 biofilm, 12 h, higher = more signal
[4] = basal CRE-LacZ reporter activity in PC12 – cell-based, unstimulated, primary screen (AID 1145); settings: no forskolin, luminescence, 4.5 h, higher = more signal, called active from +8 up or from −8 down
[5] = forskolin-driven CRE-LacZ activity in PC12 – cell-based, CRE-LacZ reporter, forskolin-stimulated, primary screen (AID 1146); settings: luminescence, 4.5 h, higher = more signal, called active from +8 up or from −8 down;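 note: PC12 cells with 6xCRE LacZ reporter stimulated by forskolin 10 µM; beta-galactosidase reporter signal reflecting CREB driven transcription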
[6] = target: Streptavidin (Streptomyces avidinii) (UniProt P22629); assay: compounds binding control protein streptavidin – biophysical, small-molecule microarray, 635/667 nm fluorescence, artefact control for SMM compound annotation, primary screen (AID 1147); settings: higher = more signal;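 note: signal reflects streptavidin binding to arrayed compounds as a control protein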
[7] = probe aInhba binding on compound microarray – biochemical, small-molecule microarray, 635/667 nm fluorescence, primary screen (AID 1148); settings: higher = more signal;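 note: score merges 667nm spot fluorescence with signal-to-noise for antibody binding to printed compounds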
Torsin-1A (Homo sapiens) [8] = target: Torsin-1A (Homo sapiens) (UniProt O14656); assay: TOR1A wild-type binding on microarray – cell lysate, small-molecule microarray, lysate, 635/667 nm, primary screen (AID 1149); settings: COS7 hTOR1A-WT lysate, 635 nm fluorescence, higher = more signal
Torsin-1A (Homo sapiens) [9] = target: Torsin-1A (Homo sapiens) (UniProt O14656); assay: torsin A mutant lysate binding on microarrays – cell lysate, small-molecule microarray, COS7 lysate, 635/667 nm fluorescence, primary screen (AID 1150); settings: COS7 hTOR1A mutant lysate, 635 nm fluorescence, higher = more signal;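 note: score pools 667 nm emission and signal to noise measuring lysate protein binding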
[10] = tested on: Sonic hedgehog protein (Shh); assay: Sonic hedgehog microarray binding compounds – biochemical, small-molecule microarray, 635/667 nm fluorescence, primary screen (AID 1151); settings: 635 nm fluorescence, higher = more signal;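 note: Shh protein binding to compounds spotted on small-molecule microarray slides; score combines spot fluorescence intensity with signal-to-noise across triplicate slides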
[11] = optical density shifts of acrAB sulA E. coli – strain DRC41, OD650, 48 h, E. coli filamentation inducer project, primary screen (AID 1152); settings: higher = more signal, called active from +8 up or from −8 down;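 note: E. coli MC1000 strain DRC41 lacking acrAB efflux pump and sulA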
[12] = probe aLefty1 binding on compound microarray – biochemical, small-molecule microarray, 635/667 nm fluorescence, primary screen (AID 1153); settings: higher = more signal;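 note: score merges spot fluorescence with signal-to-noise ratio from the scanned slide images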
[13] = plasmodial surface anion channel blockers, osmotic lysis – cell-based, P. falciparum Indochina, OD700, 1 h, primary screen (AID 1154); settings: P. falciparum Indochina infected RBC osmotic lysis, higher = more signal, called active from +8 up or from −8 down
[14] = plasmodial surface anion channel blockers, osmotic lysis – cell-based, P. falciparum Indochina, OD700, 2 h, primary screen (AID 1155);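 note: lysis reports solute entry through the parasite surface anion channel PSAC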; settings: P. falciparum Indochina infected erythrocytes, higher = more signal, called active from +8 up or from −8 down
[15] = changes in parasitized red cell lysis, either direction – P. falciparum Indochina, OD700, 3 h, PSAC antagonist project, primary screen (AID 1156); settings: P. falciparum-infected erythrocytes, osmotic lysis, higher = more signal, called active from +8 up or from −8 down
[16] = plasmodial surface anion channel blockers, osmotic lysis – cell-based, P. falciparum Indochina, OD700, 18 h, primary screen (AID 1157); settings: P. falciparum Indochina infected erythrocytes, osmotic lysis OD700, 18 h; higher = more signal, called active from +8 up or from −8 down
[17] = S6 kinase pathway phospho-S6 level changes – cell-based, A549, cytoblot, luminescence, serum-stimulated, primary screen (AID 1158); settings: 5 h, higher = more signal;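 note: serum-stimulated A549 lung adenocarcinoma cells; signal is phosphorylated S6 detected by cytoblot immunostaining with HRP secondary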
[18] = target: NADPH oxidase 2 (Homo sapiens) (UniProt P04839); assay: compounds shifting NOX2 Amplex Red fluorescence – cell-based, HEK293-NOX2, PMA-stimulated, NOX inhibitor project, primary screen (AID 1159); settings: 45 min, higher = more signal, called active from +8 up or from −8 down; note: test concentration not given here
[19] = target: NADPH oxidase 4 (Homo sapiens) (UniProt Q9NPH5); assay: compounds shifting NOX4 Amplex Red fluorescence – cell-based, HEK293-NOX4, tetracycline-induced, NOX inhibitor project, primary screen (AID 1160); settings: HEK293-NOX4, Amplex Red H2O2 fluorescence, 45 min; higher = more signal, called active from +8 up or from −8 down
[20] = target: NADPH oxidase 5 (Homo sapiens) (UniProt Q96PH1); assay: compounds shifting NOX5 Amplex Red fluorescence – cell-based, HEK293-NOX5, NOX inhibitor project, primary screen (AID 1161); settings: HEK293-NOX5, ionomycin, 45 min, higher = more signal
NADPH oxidase 5 (Homo sapiens), sequence (Q96PH1 whole entry, looked up): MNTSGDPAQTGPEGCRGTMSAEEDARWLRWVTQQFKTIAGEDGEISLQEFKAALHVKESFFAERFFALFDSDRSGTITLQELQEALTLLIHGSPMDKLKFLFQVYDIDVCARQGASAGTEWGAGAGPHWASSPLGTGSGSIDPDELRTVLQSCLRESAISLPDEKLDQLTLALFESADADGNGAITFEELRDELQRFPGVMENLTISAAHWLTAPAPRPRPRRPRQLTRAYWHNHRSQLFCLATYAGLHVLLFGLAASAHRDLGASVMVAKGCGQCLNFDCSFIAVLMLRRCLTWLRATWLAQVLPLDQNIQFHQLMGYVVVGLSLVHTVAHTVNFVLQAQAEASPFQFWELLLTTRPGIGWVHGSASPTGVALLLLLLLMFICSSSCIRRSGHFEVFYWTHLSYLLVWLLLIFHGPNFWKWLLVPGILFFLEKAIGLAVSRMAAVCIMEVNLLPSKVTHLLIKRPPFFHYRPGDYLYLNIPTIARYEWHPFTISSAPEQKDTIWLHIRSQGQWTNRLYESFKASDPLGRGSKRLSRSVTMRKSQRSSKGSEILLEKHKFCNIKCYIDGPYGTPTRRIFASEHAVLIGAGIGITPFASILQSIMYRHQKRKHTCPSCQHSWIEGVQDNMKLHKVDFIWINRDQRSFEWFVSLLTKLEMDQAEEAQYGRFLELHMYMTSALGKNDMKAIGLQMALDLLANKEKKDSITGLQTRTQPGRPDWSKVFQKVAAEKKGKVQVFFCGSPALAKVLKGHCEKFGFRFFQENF

Streptavidin (Streptomyces avidinii), sequence (P22629 whole entry, looked up): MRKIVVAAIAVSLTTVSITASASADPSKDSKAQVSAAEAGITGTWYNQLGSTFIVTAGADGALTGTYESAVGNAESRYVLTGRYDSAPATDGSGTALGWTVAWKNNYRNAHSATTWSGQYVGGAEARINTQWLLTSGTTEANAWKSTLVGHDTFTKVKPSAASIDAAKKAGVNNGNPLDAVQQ
NADPH oxidase 4 (Homo sapiens), sequence (Q9NPH5 whole entry, looked up): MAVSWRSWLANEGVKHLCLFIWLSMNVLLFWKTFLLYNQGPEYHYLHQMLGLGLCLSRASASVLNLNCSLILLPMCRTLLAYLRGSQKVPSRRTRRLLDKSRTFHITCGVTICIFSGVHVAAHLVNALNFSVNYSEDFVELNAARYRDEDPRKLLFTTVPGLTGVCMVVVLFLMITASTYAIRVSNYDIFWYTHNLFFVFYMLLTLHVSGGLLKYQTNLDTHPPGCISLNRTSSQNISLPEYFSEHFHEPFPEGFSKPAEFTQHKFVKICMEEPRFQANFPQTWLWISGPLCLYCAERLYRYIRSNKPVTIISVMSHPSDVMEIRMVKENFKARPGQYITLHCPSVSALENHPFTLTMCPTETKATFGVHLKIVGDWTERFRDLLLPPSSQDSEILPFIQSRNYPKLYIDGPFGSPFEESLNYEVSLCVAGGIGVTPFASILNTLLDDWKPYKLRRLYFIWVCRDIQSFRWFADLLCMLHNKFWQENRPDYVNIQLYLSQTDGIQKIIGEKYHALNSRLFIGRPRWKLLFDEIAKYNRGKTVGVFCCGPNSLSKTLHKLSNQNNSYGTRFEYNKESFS
NADPH oxidase 2 (Homo sapiens), sequence (P04839 whole entry, looked up): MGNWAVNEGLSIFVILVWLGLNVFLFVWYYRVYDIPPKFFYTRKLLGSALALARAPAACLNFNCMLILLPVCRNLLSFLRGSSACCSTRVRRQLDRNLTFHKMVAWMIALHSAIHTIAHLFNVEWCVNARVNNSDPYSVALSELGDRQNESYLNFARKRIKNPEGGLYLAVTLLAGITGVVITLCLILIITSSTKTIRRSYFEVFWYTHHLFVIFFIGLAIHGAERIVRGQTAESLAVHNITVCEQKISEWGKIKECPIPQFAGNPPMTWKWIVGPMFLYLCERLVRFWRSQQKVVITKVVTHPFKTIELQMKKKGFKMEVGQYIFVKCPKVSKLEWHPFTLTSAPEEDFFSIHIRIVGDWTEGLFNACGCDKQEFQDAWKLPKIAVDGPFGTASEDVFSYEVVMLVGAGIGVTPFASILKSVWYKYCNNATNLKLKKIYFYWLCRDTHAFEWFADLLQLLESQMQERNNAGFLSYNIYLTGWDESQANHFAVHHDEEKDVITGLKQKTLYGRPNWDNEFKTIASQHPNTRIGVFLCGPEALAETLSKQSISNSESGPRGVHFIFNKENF
Torsin-1A (Homo sapiens), sequence (O14656 whole entry, looked up): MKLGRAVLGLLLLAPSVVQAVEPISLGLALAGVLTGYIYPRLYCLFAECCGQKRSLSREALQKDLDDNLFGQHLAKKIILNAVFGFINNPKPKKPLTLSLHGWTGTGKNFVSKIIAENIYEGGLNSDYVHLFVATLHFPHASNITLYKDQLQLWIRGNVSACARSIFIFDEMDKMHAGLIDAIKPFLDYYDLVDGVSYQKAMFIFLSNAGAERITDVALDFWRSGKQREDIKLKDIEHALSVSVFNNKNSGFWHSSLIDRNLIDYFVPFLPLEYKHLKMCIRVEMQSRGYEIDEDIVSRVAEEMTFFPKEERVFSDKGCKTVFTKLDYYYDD

With CC1CC/C=C\[C@H]2OC34C=CCN(Cn5nnc6ccccc65)C(=O)[C@H]3N(CCO)C(=O)[C@@H]4C2C(=O)O1 (stereo not given in full) the composite z-score [1] was -0.335, the z-score [2] was -2.74 (inactive) and the z-score [3] was -2.49 (inactive). The z-score [4] was -1.44 (inactive), the z-score [5] was -1.01 (inactive) and the composite z-score [6] was -0.923. It also gave a composite z-score [7] of -0.0719, a composite z-score (Torsin-1A (Homo sapiens) [8]) of 2.73 and a composite z-score (Torsin-1A (Homo sapiens) [9]) of 2.11. For the same compound, the composite z-score [10] was -0.0981, the z-score [11] was 2.49 (inactive) and the composite z-score [12] was -0.155. For the same compound, the z-score [13] was 2.87 (inactive), the z-score [14] was 0.218 (inactive) and the z-score [15] was -1.23 (inactive). The z-score [16] was -0.752 (inactive), the z-score [17] was 1.03 and the z-score [18] was 1.44 (inactive). The z-score [19] was 0.285 (inactive) and the z-score [20] was 2.67.
For COc1cccc([C@@H]2Oc3ccc(Br)cc3C(=O)[C@H]2O)c1, the composite z-score [1] was 0.134, the z-score [2] was -3.91 (inactive) and the z-score [3] was -0.591 (inactive). The z-score [4] was 4.08 (inactive), the z-score [5] was 0.136 (inactive) and the composite z-score [6] was 0.286. For the same compound, the composite z-score [7] was -0.089, the composite z-score (Torsin-1A (Homo sapiens) [8]) was 0.561 and the composite z-score (Torsin-1A (Homo sapiens) [9]) was 1.1. For the same compound, the composite z-score [10] was 0.936, the z-score [11] was 0.91 (inactive) and the composite z-score [12] was -0.0464. For the same compound, the z-score [13] was 20 (active), the z-score [14] was 3.35 (inactive) and the z-score [15] was -0.0836 (inactive). The z-score [16] was 0.592 (inactive), the z-score [17] was -0.256 and the z-score [18] was 0.658 (inactive). For the same compound, the z-score [19] was -1.89 (inactive) and the z-score [20] was -0.879.
In the case of O=C1[C@H]2[C@H]3[C@H](O)[C@H](O)CC(=NOCc4ccccc4)[C@H]3CC[C@H]2C(=O)N1c1ccc(F)cc1F, the composite z-score [1] is reported as -0.0542, the z-score [2] is reported as -0.627 (inactive) and the z-score [3] is reported as -0.665 (inactive). The z-score [4] was -0.926 (inactive), the z-score [5] was -0.14 (inactive) and the composite z-score [6] was -0.899. The composite z-score [7] was -0.536, the composite z-score (Torsin-1A (Homo sapiens) [8]) was -0.0184 and the composite z-score (Torsin-1A (Homo sapiens) [9]) was -0.013. The composite z-score [10] was -0.311, the z-score [11] was -0.139 (inactive) and the composite z-score [12] was -0.761. For the same compound, the z-score [13] was 9.01 (active), the z-score [14] was 1.42 (inactive) and the z-score [15] was 0.155 (inactive). The z-score [16] was -0.304 (inactive), the z-score [17] was -0.392 and the z-score [18] was -4.97 (inactive). For the same compound, the z-score [19] was 0.187 (inactive) and the z-score [20] was -0.471.
For O=C1NC(=O)C2C1C=CC(C(O)Cc1ccccc1)N2Nc1ccccn1 (stereo not given), the composite z-score [1] was 0.0926, the z-score [2] was -0.151 (inactive) and the z-score [3] was -0.314 (inactive). For the same compound, the z-score [4] was 0.0603 (inactive), the z-score [5] was 0.589 (inactive) and the composite z-score [6] was 0.125. The composite z-score [7] was -0.0039, the composite z-score (Torsin-1A (Homo sapiens) [8]) was 0.638 and the composite z-score (Torsin-1A (Homo sapiens) [9]) was 0.933. For the same compound, the composite z-score [10] was 0.141, the z-score [11] was 0.79 (inactive) and the composite z-score [12] was 0.165. For the same compound, the z-score [13] was 0.541 (inactive), the z-score [14] was -0.67 (inactive) and the z-score [15] was -0.255 (inactive). The z-score [16] was -0.422 (inactive), the z-score [17] was 0.91 and the z-score [18] was -1.58 (inactive). For the same compound, the z-score [19] was -2.54 (inactive) and the z-score [20] was -1.8.
With CO[C@@H]1COC(=O)[C@H](C)NC(=O)[C@@H](C)COC(=O)CCC[C@H]1C the composite z-score [1] was -0.0361, the z-score [2] was -0.639 (inactive) and the z-score [3] was 0.019 (inactive). For the same compound, the z-score [4] was 0.085 (inactive), the z-score [5] was 0.396 (inactive) and the composite z-score [6] was -0.185. For the same compound, the composite z-score [7] was -0.128, the composite z-score (Torsin-1A (Homo sapiens) [8]) was 0.738 and the composite z-score (Torsin-1A (Homo sapiens) [9]) was 0.462. For the same compound, the composite z-score [10] was 1.24, the z-score [11] was 0.298 (inactive) and the composite z-score [12] was 0.0291. For the same compound, the z-score [13] was 5.14 (inactive), the z-score [14] was 0.891 (inactive) and the z-score [15] was 1.45 (inactive). The z-score [16] was 0.516 (inactive), the z-score [17] was -0.276 and the z-score [18] was -0.869 (inactive). For the same compound, the z-score [19] was 0.0705 (inactive) and the z-score [20] was -1.15.
With O=C(NN=C1C[C@@H](O)[C@@H](O)[C@@H]2[C@@H]3C(=O)N(c4cccc(Oc5ccccc5)c4)C(=O)[C@@H]3CC[C@H]12)OCc1ccccc1 the composite z-score [1] was -0.132, the z-score [2] was -1.24 (inactive) and the z-score [3] was 1.3 (inactive). For the same compound, the z-score [4] was -0.0199 (inactive), the z-score [5] was 0.0693 (inactive) and the composite z-score [6] was 1.68. It also gave a composite z-score [7] of -0.128, a composite z-score (Torsin-1A (Homo sapiens) [8]) of 0.0142 and a composite z-score (Torsin-1A (Homo sapiens) [9]) of -0.104. For the same compound, the composite z-score [10] was -0.689, the z-score [11] was -0.155 (inactive) and the composite z-score [12] was 0.0406. The z-score [13] was 2.26 (inactive), the z-score [14] was 1.1 (inactive) and the z-score [15] was 2.32 (inactive). The z-score [16] was 0.527 (inactive), the z-score [17] was -0.738 and the z-score [18] was 1.25 (inactive). For the same compound, the z-score [19] was 0.056 (inactive) and the z-score [20] was 0.825.
With Cc1cc2c(nc1C)CCCN2CC(O)CN1CCN(C)CC1 (stereo not given) the composite z-score [1] was -0.168, the z-score [2] was -1.28 (inactive) and the z-score [3] was 0.816 (inactive). For the same compound, the z-score [4] was -0.613 (inactive), the z-score [5] was -0.91 (inactive) and the composite z-score [6] was 0.549. The composite z-score [7] was 0.198, the composite z-score (Torsin-1A (Homo sapiens) [8]) was 0.679 and the composite z-score (Torsin-1A (Homo sapiens) [9]) was 0.528. For the same compound, the composite z-score [10] was 0.672, the z-score [11] was -0.243 (inactive) and the composite z-score [12] was 0.0733. The z-score [13] was 0.339 (inactive), the z-score [14] was 0.494 (inactive) and the z-score [15] was 0.0085 (inactive). For the same compound, the z-score [16] was -0.0963 (inactive), the z-score [17] was -0.542 and the z-score [18] was 0.438 (inactive). For the same compound, the z-score [19] was -1.07 (inactive) and the z-score [20] was -1.08.
For CCCC[C@@H]1C[C@H]1[C@@H](NS(=O)(=O)c1cccc2cccnc12)c1ccc(-c2ccccc2)cc1, the composite z-score [1] was -0.0366, the z-score [2] was -0.325 (inactive) and the z-score [3] was -1.02 (inactive). For the same compound, the z-score [4] was 0.204 (inactive), the z-score [5] was 1.62 (inactive) and the composite z-score [6] was 0.731. It also gave a composite z-score [7] of 0.134, a composite z-score (Torsin-1A (Homo sapiens) [8]) of -0.199 and a composite z-score (Torsin-1A (Homo sapiens) [9]) of -0.199. The composite z-score [10] was -1.66, the z-score [11] was -1.29 (inactive) and the composite z-score [12] was 0.0217. The z-score [13] was 1.58 (inactive), the z-score [14] was 0.985 (inactive) and the z-score [15] was 0.336 (inactive). For the same compound, the z-score [16] was 0.764 (inactive), the z-score [17] was -0.464 and the z-score [18] was 0.0564 (inactive). For the same compound, the z-score [19] was -1.29 (inactive) and the z-score [20] was 1.21.
